SMILES strings stand for the structures. A number with no mark means an inactive call.

In the assay the test system is Caenorhabditis elegans L1 (N2). As to the kind of experiment: survival and reproduction score of C. elegans L1 (0: 0-10 living worms, 1: 11-20, 2: 21-50, 3: >50, 4: overgrown) (score 0-4); higher = more worms, less nematicidal, active = 1 or less; extreme values may be limits of the assay. Particulars: 60 µM; 6 days; temperature: 20 °C. In a few lines:
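In liquid NGM with E. coli HB101, approximately 20 synchronized C. elegans N2 L1s per 96-well well were exposed to compound at 60 µM final (0.6% v/v DMSO) for 6 days at 20 °C with shaking at 200 rpm in sealed plates. Survival and reproduction were judged under a dissection microscope as an ordinal rating of living worms per well. Ratings went from 0 (0–10 worms) to 4 (overgrown, starved) and were averaged over two biological replicates.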
On to `CCOc1ccccc1-c1nnc(SCC(=O)Nc2nccs2)o1`, for which the “survival and reproduction score” value was 4.
In the case of `Clc1ccccc1-c1noc(-c2cccnc2)n1`, the “survival and reproduction score” value is 4.
Take `CC(C)(C)C(=O)CSc1nnc(-c2ccc(Cl)cc2Cl)o1`: the “survival and reproduction score” value is 4.
On to `CCCCC(=O)Nc1ccccc1-c1nc(-c2ccncc2)no1`, for which the “survival and reproduction score” value is 4.
Consider `COc1cccc(-c2nnc(SCC(=O)Nc3ccccc3)o2)c1`, for which the “survival and reproduction score” value is 4.
Regarding `COc1ccc(-c2noc(COc3ccc(C)cc3C)n2)cc1`, the “survival and reproduction score” value is 4.
In the case of `COc1ccc(CSc2nnc(-c3ccc(Cl)cc3Cl)o2)cc1`, the “survival and reproduction score” value was 0 (active).
Consider `COc1ccc(-c2nnc(SCC(=O)Nc3c(F)cc(F)cc3Br)o2)cc1`, for which the “survival and reproduction score” value was 4.
For `CCn1c(SCc2nc(-c3ccccc3)no2)nc2ccccc21`, the “survival and reproduction score” value is 4.
As to `O=C(CSc1nnc(-c2cc3ccccc3o2)o1)NC1CC1`, the “survival and reproduction score” value is 4.
As to `COc1nc(-c2ccc(Cl)cc2)ccc1-c1noc(-c2ccncc2)n1`, the “survival and reproduction score” value was 4.
As for `Cc1ccc(OCc2nc(-c3ccccc3Cl)no2)c(C)c1`, the “survival and reproduction score” value was 4.
Turning to `COc1cccc(-c2noc(-c3ccc(Cl)cc3)n2)c1`, the “survival and reproduction score” value was 3.
As for `O=C(CSc1nnc(-c2ccc(Br)cc2)o1)NC1CCCC1`, the “survival and reproduction score” value is 4.
In the case of `COc1cccc(-c2noc(-c3cccc(F)c3)n2)c1`, the “survival and reproduction score” value is 4.
With `Cc1cc(OCc2nc(-c3ccccc3)no2)ccc1Cl`, the “survival and reproduction score” value was 4.
For the compound `CCc1nnc(NC(=O)CSc2nnc(-c3cccc(C)c3)o2)s1`, the “survival and reproduction score” value is 4.
With `COc1ccccc1-c1nnc(SCC(=O)Nc2ccc(C)cc2)o1`, the “survival and reproduction score” value is 4.
With `Brc1ccc(-c2nc(-c3cccnc3)no2)cc1`, the “survival and reproduction score” value was 0 (active).
For `COc1ccc(-c2nnc(SCC(=O)Nc3ccc(Br)cc3C)o2)cc1`, the “survival and reproduction score” value was 4.
Take `COc1ccc(Cl)cc1NC(=O)CSc1nnc(-c2ccncc2)o1`: the “survival and reproduction score” value is 4.
For the compound `CCOc1ccc(-c2nc(-c3ccc(Cl)cc3)no2)cc1`, the “survival and reproduction score” value was 3.
`O=C(CSc1nnc(-c2ccncc2)o1)Nc1cc(C(F)(F)F)ccc1Cl`: the “survival and reproduction score” value is 4.
Take `Cc1ccc(C)c(-c2nc(-c3ccc(Cl)cc3)no2)c1`: the “survival and reproduction score” value is 4.
Consider `Cc1cccc(-c2noc(-c3cccc(Cl)c3)n2)c1`, for which the “survival and reproduction score” value was 4.
Regarding `CCCCCOC(=O)CSc1nnc(-c2ccc(Cl)cc2Cl)o1`, the “survival and reproduction score” value was 4.
With `Cc1cccc(-c2noc(-c3ccccc3F)n2)c1` the figure was 4; with `Clc1cc(Br)ccc1OCc1nc(-c2ccccn2)no1`, 4; with `CC(=O)Nc1cccc(-c2nnc(SCc3ccccc3)o2)c1`, 4.
In the case of `Cc1ccccc1-c1noc(-c2cccc(Br)c2)n1`, the “survival and reproduction score” value is 4.
As to `COC(=O)c1ccc(CSc2nnc(-c3ccc(OC)cc3)o2)cc1`, the “survival and reproduction score” value was 4.
As to `Cc1ccccc1-c1noc(-c2ccc(F)cc2)n1`, the “survival and reproduction score” value was 4.
With `Fc1ccc(-c2noc(-c3ccc(F)cc3)n2)cc1` the figure was 0 (active); with `Cc1ccc(-c2nnc(SCC(=O)Nc3ccc(Br)c(C)c3C)o2)cc1`, 4; with `O=C(CSc1nnc(-c2ccccc2Cl)o1)Nc1ccccn1`, 4.
With `Cc1ccccc1-c1nnc(SCc2ccccc2Cl)o1`, the “survival and reproduction score” value is 4.
The same measure for `Fc1ccc(-c2noc(COc3ccccc3)n2)cc1`: 3.5.
The same measure for `Cn1c(SCc2nc(-c3ccc(Br)cc3)no2)nnc1-c1ccco1`: 4; for `O=C(CSc1nnc(-c2ccco2)o1)c1ccc(Br)cc1`: 4.

The values are drawn from the supplement of paper PMC11219838.
